Screening results deposited in PubChem BioAssay by several laboratories.
In the library only some 1.1% were active in any assay of this set; here they are far more common.
ABCB6 inh MLPCN: ABCB6 transporter inhibitors, primary screen, K562-ABCB6 cells, flow cytometry, MLPCN library | fluorescence ratio to DMSO, % at 10 µM | K562-ABCB6 porphyrin accumulation, 1 h; stronger effect = lower value | AID 602162, 2011 | actives 0.19% (n = 360,000) | ATP-binding cassette sub-family B member 6 (Homo sapiens), Q9NP58;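 active means fluorescence ratio to DMSO below 75%, the collection mean minus 3 SD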;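 further: signal is porphyrin accumulated inside mitochondria; 100% equals median channel fluorescence of DMSO control wells; lower ratio means ABCB6 inhibition with less porphyrin fluorescence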
Exocytosis inh: LAMP-1 surface exposure blockers, TALL-104 cells – cell-based, flow cytometry, MLPCN library, primary screen. TALL-104 LAMP-1 surface exposure; cells stimulated with thapsigargin and PMA. actives 0.66% (n = 360,000). AID 651702, 2012. inhibition, % at 10 µM;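 active means inhibition above about 55%, limit read from the data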
VLA-4 inh: inhibition in human VLA-4 binding assay, primary screen, VLA-4 allosteric modulator project, MLPCN library, flow cytometry, VLA-4 expressing cells; Integrin alpha-4 (Homo sapiens), P13612; ligand binding flow cytometry; inhibition, % (about 7 µM as worked out from the volumes in the protocol); actives 0.2% (n = 330,000); AID 2557, 2010; in the data active means inhibition above about 50%
Target sequence (P13612 whole entry, looked up): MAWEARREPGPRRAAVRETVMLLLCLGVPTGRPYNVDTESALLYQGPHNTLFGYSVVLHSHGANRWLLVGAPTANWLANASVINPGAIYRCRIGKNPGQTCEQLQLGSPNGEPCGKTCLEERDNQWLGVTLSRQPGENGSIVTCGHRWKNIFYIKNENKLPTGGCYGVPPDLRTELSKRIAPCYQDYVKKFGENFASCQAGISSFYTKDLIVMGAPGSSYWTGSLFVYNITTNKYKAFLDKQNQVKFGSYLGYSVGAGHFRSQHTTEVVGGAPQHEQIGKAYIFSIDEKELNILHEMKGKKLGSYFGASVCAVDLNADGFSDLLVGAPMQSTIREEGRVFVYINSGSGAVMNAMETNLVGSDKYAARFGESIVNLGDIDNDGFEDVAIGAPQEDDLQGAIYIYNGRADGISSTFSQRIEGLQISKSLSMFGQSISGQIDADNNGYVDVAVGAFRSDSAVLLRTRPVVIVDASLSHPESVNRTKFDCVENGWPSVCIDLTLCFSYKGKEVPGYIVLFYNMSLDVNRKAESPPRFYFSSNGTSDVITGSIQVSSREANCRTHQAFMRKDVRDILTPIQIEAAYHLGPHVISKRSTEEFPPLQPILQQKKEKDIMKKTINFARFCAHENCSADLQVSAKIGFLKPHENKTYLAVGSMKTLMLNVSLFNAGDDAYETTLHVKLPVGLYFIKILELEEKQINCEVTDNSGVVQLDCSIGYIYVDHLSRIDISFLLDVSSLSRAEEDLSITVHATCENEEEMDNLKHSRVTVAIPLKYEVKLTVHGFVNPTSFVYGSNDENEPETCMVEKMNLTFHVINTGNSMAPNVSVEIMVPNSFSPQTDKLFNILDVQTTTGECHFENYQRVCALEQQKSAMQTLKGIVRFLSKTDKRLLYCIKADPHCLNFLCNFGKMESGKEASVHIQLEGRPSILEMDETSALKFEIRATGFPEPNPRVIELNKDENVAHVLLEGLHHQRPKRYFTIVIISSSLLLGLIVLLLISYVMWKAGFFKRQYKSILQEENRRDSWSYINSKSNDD
CaV13 FRET inh: Primary screen for inhibitors of IQ motif and Ca2+-dependent inactivation inhibitor domain binding in CACNA1D, Förster resonance energy transfer in living cells, …; HEK cells, CFP/YFP FRET ICDI-IQ, plate reader, 10 min; percent FRET-ratio fall versus neutral wells; inhibition, % at 12.3 µM; actives 0.098% (n = 340,000); AID 743397;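 active means mean replicate inhibition of at least 30% and at least 1% of replicates passing that level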;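 further: 0% = median of the neutral control wells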
VLA-4 allo CP: retest of VLA-4 allosteric modulators, confirmation, cell-based, cherry-picked plates, U937, HUTS-21 LIBS antibody. actives 2% (n = 1,300). inhibition, % at 6.7 µM. U937 cells, HUTS-21 LIBS mAb binding, flow cytometry; LDV ligand present at threefold Kd. AID 2813, 2010. shares compounds with VLA-4 inh; in the data active means inhibition above about 40%;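 further: 0% = ligand without compound and 100% = no ligand background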
* hit, by the source's call; nt = no result shown; ! = repeats disagree.

SMILES	ABCB6 inh MLPCN	Exocytosis inh	VLA-4 inh	CaV13 FRET inh	VLA-4 allo CP
CCC(=O)c1cn(CC(=O)Nc2cccc(OC)c2)c2ccccc12	100	-3	11	-5	6
CCOC(=O)c1c(C)[nH]c(C(=O)COC(=O)C2CC2)c1C	97	-12	nt	-6	-8
COc1ccc(-c2nnc3ccc(SCC(=O)N4CCCCC4)nn23)cc1OC	100	4	21	-7	7
COc1cc(/C=C2/S/C(=N/S(=O)(=O)c3ccccc3)NC2=O)c([N+](=O)[O-])cc1OC	99	33	52*	-24	-2
O=C(O)c1cccc(NC(=O)C2C3C=CC(C3)C2C(=O)O)c1 (stereo not given)	97	-2	-8	-5	nt
CN(CC(=O)Nc1ccccc1Br)Cc1nc2ccccc2c(=O)[nH]1	96	-1	7	-5	nt
Cc1cccc(NC(=O)CSCC(=O)N(C)CCOc2ccc(Cl)cc2)c1	96	-6	52*	-4	-2
COC(=O)[C@]1(Cc2ccccc2)N[C@H](CN(C)C(=O)c2ccc(C(C)(C)C)cc2)[C@@H]2C(=O)N(Cc3ccccc3)C(=O)[C@@H]21	100	1	15	-5	1
O=C(NCc1cccc(F)c1)Nc1nnc([C@@H]2C[C@H](O)[C@@H](CO)O2)s1	99	1	nt	-5	nt
CCOc1ccccc1/C=C(/C#N)C(N)=O	89	8	1	-15	2
COc1ccccc1CC(=O)OC(C)C(=O)Nc1ccc(S(=O)(=O)N2CCCCC2)cc1 (stereo not given)	99	0	54*	-3	0
Cc1cc(C)nc(NS(=O)(=O)c2ccc(Br)cc2)n1	100	0	14	-4	-5
CCOc1ccc(CN2CCN(Cc3cn(CC)nc3C)CC2CCO)cc1 (stereo not given)	101	3	42	-4	2
O=C(COC(=O)c1c(F)cccc1Cl)NCC1CCCCC1	100	9	-3	-5	6
CNc1nc(NCC2CCCCC2)c2sccc2n1	91	5	nt	-7	nt
CCOc1ccccc1/C=N/NC(=O)Cc1csc(Nc2cccc(C(F)(F)F)c2)n1	119	-3	15	nt	nt
CCC(=O)c1cn(CC(=O)Nc2ccc(C)cc2C)c2ccccc12	101	-2	-1	-7	0
Nc1cc(C(=O)OCC(=O)NCCC2=CCCCC2)ccc1Cl	95	-3	-19	-3	5
Cc1ccc(S(=O)(=O)N2[C@@H](c3ccc(Br)cc3)C(C(=O)O)=C[C@H]2C(C)(C)C)cc1	96	-5	52*	-6	-1
COc1ccc2c(-c3ccc(OCCN4CCOCC4)cc3)c(-c3ccccc3OC)sc2c1	100	2	nt	nt	1
CCOC(=O)[C@@H]1[C@H]2COc3ccccc3[C@H]2N2C(=O)N(c3cccc(F)c3)C(=O)[C@]12C	102	4	4	-7	nt
CCCCSc1nc2c(c(C(F)(F)F)c1C#N)CCC2	101	5	64*	-4	3
COc1cnc(NS(=O)(=O)c2ccc(N)cc2)nc1	97	-4	59*	-6	1
CN(Cc1ccccc1)C1=CC(=[N+]2CCCC2)CC(C)(C)C1	98	5	12	-4	nt
COc1ccc2[nH]c3c(Cl)ncnc3c2c1	98	2	48	-16	-6
SMILES	ABCB6 inh MLPCN	Exocytosis inh	VLA-4 inh	CaV13 FRET inh	VLA-4 allo CP
CC(/C=C/c1ccco1)=N/NC(=O)CNc1ccccc1C	102	1	6	-4	nt
COc1ccc(-c2nnc3ccc(SCC(=O)NCc4ccco4)nn23)cc1OC	97	-1	10	-6	1
CCOC(=O)C(NC(=O)c1cccc(Cl)c1)(Nc1nnc(C)s1)C(F)(F)F (stereo not given)	98	-1	47	-3	10
CC(C)C[C@H](NC(=O)c1ccc(Cl)c(Cl)c1)C(=O)N1CCC[C@H]1C(=O)NCc1ccccc1	nt	nt	nt	-8	nt
COCCNC(=O)/C(C#N)=C/c1cc(Br)c(O)c(OC)c1	96	-2	-12	8	1
Cc1csc(-c2nc3ccccc3n2C(C(=O)NC(C)(C)C)c2cc3ccccc3o2)c1 (stereo not given)	nt	9	nt	nt	nt
CCOC(=O)c1cc(CC)sc1NC(=O)C(c1ccccc1)c1ccccc1	143	0	-13	-2	-7
NS(=O)(=O)c1ccc(NC(=O)Nc2ccccc2)cc1	98	-4	3	-2	-1
CCCC(C(=O)NCCC(C)C)N(Cc1ccccc1Cl)C(=O)c1snc(C(N)=O)c1N (stereo not given)	98	5	0	3	nt
COC(=O)c1ccc(C2CC(=O)Nc3cc(OC)c(OC)c(OC)c32)cc1 (stereo not given)	102	0	1	-1	-10
CN(C(=O)C1CCCCC1)C1CCS(=O)(=O)C1 (stereo not given)	100	-2	8	-5	nt
CCOc1c(OC)cccc1C1CC(=O)Nc2cc(OC)c(OC)cc21 (stereo not given)	100	-3	-14	-6	0
Cc1ccc(C(=O)OCC(=O)Nc2cccc(Cl)c2C)c(O)c1	99	-2	1	-7	-5
Cc1cc(C=O)c(C)n1-c1sc2c(c1C(=O)O)CCCC2	107	-1	52*	-5	3
COc1cc(SC)ccc1C(=O)Nc1cccc(S(=O)(=O)NC2=NCCC2)c1	97	0	-7	-6	nt
Cc1ccc(Oc2cnc3ccccc3n2)cc1	91	2	53*	-5	-5
COC(=O)c1cc2c(c3c4cc(C)ccc4n(S(=O)(=O)c4cccc(C)c4)c13)C(=O)N(Cc1ccccc1OC)C2	nt	nt	nt	-4	nt
COc1cc2sc(-c3ccccc3OC)c(-c3ccc(OCCN4CCOCC4)cc3)c2cc1OC	99	18	nt	nt	3
O=C(CSc1nnc2ncccn12)Nc1cccc2ccccc12	98	-11	13	-2	nt
CC[C@]12c3[nH]c4ccccc4c3CCN1C(=O)C(CC(=O)NCc1ccco1)C[C@@H]2C(=O)N1CCN(C(=O)C2CC2)CC1 (stereo not given in full)	95	1	58*	-5	-3
Nc1ccn([C@@H]2O[C@H](C(=O)N[C@H](Cc3ccccc3)C(=O)N3CCN(C(=O)N4CCCCC4)CC3)[C@@H](O)[C@H]2O)c(=O)n1	nt	nt	nt	-3	nt
CC(=O)Nc1cccc(OCc2cnc(Cl)s2)c1	99	2	2	2	nt
COC(=O)c1ccsc1NC(=O)CN1C(=O)CCC1=O	95	1	52*	-7	0
C[C@H](CO)NC(=O)[C@@H]1C[C@H]1[C@@H](NP(=O)(c1ccccc1)c1ccccc1)c1ccccc1	99	-4	-1	-4	nt
